According to ChEMBL document CHEMBL1961873, “Compounds: GSK PKIS; Assays: Nanosyn kinase panel” (2012):

Tests used:
[1] = molecular target: Sphingosine kinase 1 (Homo sapiens) (UniProt Q9NYA1); conditions: at 1 µM;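 also: mean SPHK1 inhibition value reported from the GSK PKIS kinase panel screen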
[2] = molecular target: T1, Sphingosine kinase 2 (Homo sapiens) (UniProt Q9NRA0); conditions: at 0.1 µM
T1 sequence (whole entry): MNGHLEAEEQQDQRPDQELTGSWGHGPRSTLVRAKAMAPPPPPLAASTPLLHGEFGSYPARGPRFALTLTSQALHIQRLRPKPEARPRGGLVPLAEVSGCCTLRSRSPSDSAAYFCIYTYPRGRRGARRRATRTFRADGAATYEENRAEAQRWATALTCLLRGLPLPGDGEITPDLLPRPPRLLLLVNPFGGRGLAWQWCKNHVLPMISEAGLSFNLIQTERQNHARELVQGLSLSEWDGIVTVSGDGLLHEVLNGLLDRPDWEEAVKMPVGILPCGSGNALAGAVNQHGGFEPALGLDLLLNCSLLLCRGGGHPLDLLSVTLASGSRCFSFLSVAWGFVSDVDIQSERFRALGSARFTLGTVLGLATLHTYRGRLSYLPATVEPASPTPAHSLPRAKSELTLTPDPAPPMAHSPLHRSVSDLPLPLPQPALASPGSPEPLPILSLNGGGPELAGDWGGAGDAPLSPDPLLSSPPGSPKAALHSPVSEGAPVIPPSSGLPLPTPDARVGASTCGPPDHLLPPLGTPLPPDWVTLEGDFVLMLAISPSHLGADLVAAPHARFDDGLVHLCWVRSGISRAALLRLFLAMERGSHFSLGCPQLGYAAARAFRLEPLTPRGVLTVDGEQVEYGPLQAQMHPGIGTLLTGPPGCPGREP

[3] = molecular target: T1, Sphingosine kinase 2 (Homo sapiens); conditions: at 1 µM
[4] = molecular target: Casein kinase II subunit alpha (Homo sapiens) (UniProt P68400); conditions: at 0.1 µM
Sequence of Casein kinase II subunit alpha (Homo sapiens) (P68400 whole entry, looked up): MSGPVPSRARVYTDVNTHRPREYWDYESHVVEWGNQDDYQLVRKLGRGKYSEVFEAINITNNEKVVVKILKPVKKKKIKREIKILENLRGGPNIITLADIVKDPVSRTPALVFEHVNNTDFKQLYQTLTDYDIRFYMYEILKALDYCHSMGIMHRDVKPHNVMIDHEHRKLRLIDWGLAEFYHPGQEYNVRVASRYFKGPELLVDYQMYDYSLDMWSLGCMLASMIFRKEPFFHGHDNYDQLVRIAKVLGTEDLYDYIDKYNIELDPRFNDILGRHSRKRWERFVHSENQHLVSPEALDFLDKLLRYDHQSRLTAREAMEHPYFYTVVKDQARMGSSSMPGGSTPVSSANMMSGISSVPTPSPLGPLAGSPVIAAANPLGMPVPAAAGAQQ

[5] = molecular target: Casein kinase II subunit alpha (Homo sapiens) (UniProt P68400); conditions: at 1 µM
[6] = molecular target: T2, Inhibitor of nuclear factor kappa-B kinase subunit alpha (Homo sapiens) (UniProt O15111); conditions: at 0.1 µM
T2 sequence (whole entry): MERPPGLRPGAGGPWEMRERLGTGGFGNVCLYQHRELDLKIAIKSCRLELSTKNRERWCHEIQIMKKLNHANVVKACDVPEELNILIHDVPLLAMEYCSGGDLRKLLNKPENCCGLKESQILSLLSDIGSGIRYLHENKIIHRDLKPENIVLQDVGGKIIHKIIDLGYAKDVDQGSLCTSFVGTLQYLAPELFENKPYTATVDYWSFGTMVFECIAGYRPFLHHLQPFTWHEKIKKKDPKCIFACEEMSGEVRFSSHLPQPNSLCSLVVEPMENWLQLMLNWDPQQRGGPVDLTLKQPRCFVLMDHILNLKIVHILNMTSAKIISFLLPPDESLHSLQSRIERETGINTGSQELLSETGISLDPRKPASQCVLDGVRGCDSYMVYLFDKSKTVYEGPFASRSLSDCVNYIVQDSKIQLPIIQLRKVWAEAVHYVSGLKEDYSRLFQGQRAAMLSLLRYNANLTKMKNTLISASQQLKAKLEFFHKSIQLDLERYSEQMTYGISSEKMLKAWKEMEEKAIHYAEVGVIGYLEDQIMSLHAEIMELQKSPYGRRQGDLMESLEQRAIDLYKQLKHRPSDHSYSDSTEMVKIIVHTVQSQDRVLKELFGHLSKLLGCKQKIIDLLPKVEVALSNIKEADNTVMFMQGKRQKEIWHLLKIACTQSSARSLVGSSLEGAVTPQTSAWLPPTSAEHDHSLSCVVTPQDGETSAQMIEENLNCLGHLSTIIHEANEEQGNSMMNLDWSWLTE

[7] = molecular target: T2, Inhibitor of nuclear factor kappa-B kinase subunit alpha (Homo sapiens); conditions: at 1 µM
[8] = molecular target: T3, Inhibitor of nuclear factor kappa-B kinase subunit beta (Homo sapiens) (UniProt O14920); conditions: at 0.1 µM
T3 sequence (whole entry): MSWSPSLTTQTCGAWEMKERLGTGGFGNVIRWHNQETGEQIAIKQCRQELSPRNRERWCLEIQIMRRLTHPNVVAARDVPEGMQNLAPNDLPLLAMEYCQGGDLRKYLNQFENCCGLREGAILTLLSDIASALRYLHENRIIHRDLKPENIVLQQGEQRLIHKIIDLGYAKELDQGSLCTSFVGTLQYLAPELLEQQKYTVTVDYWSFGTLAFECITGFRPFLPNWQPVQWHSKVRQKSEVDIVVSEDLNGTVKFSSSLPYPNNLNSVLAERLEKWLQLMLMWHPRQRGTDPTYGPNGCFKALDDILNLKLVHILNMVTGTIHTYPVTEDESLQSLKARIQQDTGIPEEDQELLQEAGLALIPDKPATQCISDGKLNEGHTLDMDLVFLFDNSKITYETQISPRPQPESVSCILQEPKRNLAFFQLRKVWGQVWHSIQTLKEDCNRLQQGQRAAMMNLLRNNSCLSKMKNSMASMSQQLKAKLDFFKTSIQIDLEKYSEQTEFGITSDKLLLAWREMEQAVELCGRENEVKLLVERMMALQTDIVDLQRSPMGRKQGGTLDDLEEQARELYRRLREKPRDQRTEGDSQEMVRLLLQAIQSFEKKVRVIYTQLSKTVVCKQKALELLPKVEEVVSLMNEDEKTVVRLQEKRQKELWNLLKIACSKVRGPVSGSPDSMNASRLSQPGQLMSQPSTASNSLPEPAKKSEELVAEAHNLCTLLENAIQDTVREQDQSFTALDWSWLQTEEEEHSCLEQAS

[9] = molecular target: T3, Inhibitor of nuclear factor kappa-B kinase subunit beta (Homo sapiens); conditions: at 1 µM
[10] = molecular target: T4, Inhibitor of nuclear factor kappa-B kinase subunit epsilon (Homo sapiens) (UniProt Q14164); conditions: at 0.1 µM
T4 sequence (whole entry): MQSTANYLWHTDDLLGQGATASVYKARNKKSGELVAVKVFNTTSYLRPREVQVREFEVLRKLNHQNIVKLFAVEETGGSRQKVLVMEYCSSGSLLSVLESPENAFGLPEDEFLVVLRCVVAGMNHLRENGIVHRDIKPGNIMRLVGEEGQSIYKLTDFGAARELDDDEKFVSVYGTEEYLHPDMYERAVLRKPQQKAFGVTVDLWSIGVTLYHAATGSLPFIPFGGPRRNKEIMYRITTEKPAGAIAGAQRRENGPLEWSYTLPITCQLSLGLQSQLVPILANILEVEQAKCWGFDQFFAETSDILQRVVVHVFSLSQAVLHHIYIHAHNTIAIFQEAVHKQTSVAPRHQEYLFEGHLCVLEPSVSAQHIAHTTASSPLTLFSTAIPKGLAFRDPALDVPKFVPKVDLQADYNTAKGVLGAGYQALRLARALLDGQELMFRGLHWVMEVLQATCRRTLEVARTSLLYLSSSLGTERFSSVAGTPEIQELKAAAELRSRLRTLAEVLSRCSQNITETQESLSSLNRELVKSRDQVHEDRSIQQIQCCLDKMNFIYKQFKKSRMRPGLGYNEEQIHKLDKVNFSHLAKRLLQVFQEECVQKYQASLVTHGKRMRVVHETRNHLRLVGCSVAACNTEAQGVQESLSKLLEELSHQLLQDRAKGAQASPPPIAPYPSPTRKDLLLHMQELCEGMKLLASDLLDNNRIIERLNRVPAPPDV

[11] = molecular target: T4, Inhibitor of nuclear factor kappa-B kinase subunit epsilon (Homo sapiens); conditions: at 1 µM
[12] = molecular target: T5, Serine/threonine-protein kinase Nek1 (Homo sapiens) (UniProt Q96PY6); conditions: at 0.1 µM
T5 sequence (whole entry): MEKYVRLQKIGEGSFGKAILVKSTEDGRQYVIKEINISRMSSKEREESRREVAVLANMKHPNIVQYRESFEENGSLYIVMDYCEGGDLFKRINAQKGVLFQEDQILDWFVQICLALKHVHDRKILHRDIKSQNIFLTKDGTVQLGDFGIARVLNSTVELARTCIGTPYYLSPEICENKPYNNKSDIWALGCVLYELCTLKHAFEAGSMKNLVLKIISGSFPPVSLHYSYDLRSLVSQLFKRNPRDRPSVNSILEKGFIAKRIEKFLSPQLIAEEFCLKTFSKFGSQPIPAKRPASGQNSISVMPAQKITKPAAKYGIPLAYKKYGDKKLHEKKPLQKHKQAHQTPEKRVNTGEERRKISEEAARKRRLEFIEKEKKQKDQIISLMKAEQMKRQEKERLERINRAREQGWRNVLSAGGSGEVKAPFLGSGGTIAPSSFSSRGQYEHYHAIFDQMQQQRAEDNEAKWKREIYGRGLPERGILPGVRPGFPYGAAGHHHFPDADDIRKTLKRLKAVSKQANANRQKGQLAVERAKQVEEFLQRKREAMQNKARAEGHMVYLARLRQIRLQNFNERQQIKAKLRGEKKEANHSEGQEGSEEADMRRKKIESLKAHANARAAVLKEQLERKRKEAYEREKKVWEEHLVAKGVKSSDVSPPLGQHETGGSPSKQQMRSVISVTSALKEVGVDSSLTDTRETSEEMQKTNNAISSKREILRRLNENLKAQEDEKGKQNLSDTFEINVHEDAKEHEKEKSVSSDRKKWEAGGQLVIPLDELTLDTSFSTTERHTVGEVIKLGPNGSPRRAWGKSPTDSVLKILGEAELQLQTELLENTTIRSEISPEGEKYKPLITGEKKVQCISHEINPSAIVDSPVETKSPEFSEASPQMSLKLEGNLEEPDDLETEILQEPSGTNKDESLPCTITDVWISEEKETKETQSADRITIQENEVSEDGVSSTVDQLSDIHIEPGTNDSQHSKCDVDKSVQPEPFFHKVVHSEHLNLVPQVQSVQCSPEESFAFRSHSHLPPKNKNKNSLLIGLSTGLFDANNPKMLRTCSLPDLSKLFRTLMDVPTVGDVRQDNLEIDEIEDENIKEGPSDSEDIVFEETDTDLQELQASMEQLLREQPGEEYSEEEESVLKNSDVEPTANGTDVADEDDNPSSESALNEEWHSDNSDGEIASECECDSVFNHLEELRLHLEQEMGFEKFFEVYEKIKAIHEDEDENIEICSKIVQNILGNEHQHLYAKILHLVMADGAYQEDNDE

[13] = molecular target: T5, Serine/threonine-protein kinase Nek1 (Homo sapiens); conditions: at 1 µM
[14] = molecular target: T6, Serine/threonine-protein kinase Nek2 (Homo sapiens) (UniProt P51955); conditions: at 0.1 µM
T6 sequence (whole entry): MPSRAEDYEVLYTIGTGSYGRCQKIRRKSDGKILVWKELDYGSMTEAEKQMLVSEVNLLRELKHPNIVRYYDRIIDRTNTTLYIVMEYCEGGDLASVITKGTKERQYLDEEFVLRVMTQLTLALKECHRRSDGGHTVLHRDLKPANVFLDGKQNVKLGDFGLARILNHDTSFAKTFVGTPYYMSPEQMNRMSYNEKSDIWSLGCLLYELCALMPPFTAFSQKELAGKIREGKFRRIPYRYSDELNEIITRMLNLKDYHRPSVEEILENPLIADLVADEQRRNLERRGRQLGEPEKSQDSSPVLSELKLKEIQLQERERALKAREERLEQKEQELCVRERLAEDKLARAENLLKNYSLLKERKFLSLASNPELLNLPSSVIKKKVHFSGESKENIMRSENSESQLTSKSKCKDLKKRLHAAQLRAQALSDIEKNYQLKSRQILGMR

[15] = molecular target: T6, Serine/threonine-protein kinase Nek2 (Homo sapiens); conditions: at 1 µM
[16] = molecular target: Serine/threonine-protein kinase Nek6 (Homo sapiens) (UniProt Q9HC98); conditions: at 0.1 µM
Sequence of Serine/threonine-protein kinase Nek6 (Homo sapiens) (Q9HC98 whole entry): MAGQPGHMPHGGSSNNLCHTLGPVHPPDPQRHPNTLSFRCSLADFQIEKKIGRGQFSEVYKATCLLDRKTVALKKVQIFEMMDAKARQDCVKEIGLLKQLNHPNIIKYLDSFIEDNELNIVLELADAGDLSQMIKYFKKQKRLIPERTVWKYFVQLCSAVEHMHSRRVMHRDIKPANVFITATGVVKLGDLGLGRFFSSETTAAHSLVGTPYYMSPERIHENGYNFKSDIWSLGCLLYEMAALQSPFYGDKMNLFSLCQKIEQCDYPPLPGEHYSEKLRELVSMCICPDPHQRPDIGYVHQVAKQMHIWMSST

[17] = molecular target: Serine/threonine-protein kinase Nek6 (Homo sapiens) (UniProt Q9HC98); conditions: at 1 µM
[18] = molecular target: Serine/threonine-protein kinase Nek7 (Homo sapiens) (UniProt Q8TDX7); conditions: at 0.1 µM
Sequence of Serine/threonine-protein kinase Nek7 (Homo sapiens) (Q8TDX7 whole entry, looked up): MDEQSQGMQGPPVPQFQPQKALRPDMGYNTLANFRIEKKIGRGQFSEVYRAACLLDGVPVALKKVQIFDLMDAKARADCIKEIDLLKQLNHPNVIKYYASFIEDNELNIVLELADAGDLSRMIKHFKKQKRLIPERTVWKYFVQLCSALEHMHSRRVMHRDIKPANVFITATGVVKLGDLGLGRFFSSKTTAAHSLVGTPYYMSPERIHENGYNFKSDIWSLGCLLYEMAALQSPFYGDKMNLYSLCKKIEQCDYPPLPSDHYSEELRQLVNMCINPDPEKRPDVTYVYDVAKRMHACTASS

[19] = molecular target: Serine/threonine-protein kinase Nek7 (Homo sapiens) (UniProt Q8TDX7); conditions: at 1 µM
[20] = molecular target: T7, Serine/threonine-protein kinase Nek9 (Homo sapiens) (UniProt Q8TD19); conditions: at 0.1 µM;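 also: reported value is the mean percent inhibition of NEK9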
T7 sequence (whole entry): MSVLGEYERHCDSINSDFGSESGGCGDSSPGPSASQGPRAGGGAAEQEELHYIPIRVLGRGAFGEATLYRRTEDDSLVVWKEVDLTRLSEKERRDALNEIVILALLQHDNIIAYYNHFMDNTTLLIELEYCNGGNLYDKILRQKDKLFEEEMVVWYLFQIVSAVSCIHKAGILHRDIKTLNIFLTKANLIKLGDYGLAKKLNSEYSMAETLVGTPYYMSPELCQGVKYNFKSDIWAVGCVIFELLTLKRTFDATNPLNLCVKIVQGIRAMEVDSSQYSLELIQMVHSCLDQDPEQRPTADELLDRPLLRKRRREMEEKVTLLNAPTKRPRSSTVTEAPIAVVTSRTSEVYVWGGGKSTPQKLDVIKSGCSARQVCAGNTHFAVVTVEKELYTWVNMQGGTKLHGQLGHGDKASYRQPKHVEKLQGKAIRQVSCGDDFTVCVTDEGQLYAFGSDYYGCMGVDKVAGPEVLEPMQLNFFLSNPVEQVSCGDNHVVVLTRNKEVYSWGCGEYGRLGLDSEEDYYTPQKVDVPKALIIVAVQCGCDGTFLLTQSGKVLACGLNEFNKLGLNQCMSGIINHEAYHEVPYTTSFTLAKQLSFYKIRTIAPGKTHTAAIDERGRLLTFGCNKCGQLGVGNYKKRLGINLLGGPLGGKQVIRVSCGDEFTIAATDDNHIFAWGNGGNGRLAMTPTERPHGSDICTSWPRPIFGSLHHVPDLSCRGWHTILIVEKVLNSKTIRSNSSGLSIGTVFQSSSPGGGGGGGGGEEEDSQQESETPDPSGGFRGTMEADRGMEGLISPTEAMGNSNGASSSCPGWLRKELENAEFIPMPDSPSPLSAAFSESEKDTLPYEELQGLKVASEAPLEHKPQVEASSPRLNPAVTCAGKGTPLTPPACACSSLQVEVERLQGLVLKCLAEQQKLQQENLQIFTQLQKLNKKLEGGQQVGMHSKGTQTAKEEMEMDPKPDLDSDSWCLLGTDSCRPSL

Sequence of Sphingosine kinase 1 (Homo sapiens) (Q9NYA1 whole entry): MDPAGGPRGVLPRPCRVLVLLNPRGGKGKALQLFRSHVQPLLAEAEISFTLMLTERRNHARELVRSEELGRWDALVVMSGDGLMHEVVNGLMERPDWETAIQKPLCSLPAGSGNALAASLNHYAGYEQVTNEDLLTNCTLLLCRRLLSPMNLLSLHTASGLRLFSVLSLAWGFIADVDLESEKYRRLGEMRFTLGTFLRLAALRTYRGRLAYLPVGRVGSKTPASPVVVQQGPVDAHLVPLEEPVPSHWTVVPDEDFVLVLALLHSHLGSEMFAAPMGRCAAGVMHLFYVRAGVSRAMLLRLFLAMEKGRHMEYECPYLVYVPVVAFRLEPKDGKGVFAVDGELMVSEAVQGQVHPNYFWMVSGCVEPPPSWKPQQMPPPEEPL

Compound | inhibition [1] [%] | inhibition [2] [%] | inhibition [3] [%] | inhibition [4] [%] | inhibition [5] [%] | inhibition [6] [%] | inhibition [7] [%] | inhibition [8] [%] | inhibition [9] [%] | inhibition [10] [%] | inhibition [11] [%] | inhibition [12] [%] | inhibition [13] [%] | inhibition [14] [%] | inhibition [15] [%] | inhibition [16] [%] | inhibition [17] [%] | inhibition [18] [%] | inhibition [19] [%] | inhibition [20] [%]
CS(=O)(=O)CCNCc1ccc(-c2ccc3ncnc(Nc4ccc(OCc5ccccc5)c(Cl)c4)c3c2)o1 | 2.51 | 1.2 | -1.85 | -1.12 | 1.71 | -2.26 | 2.45 | -1.73 | 0.03 | 0.17 | -0.15 | 1.25 | 2.81 | 1.61 | 0.43 | 3.37 | -1.04 | 0.02 | 2.5 | -1.85
O=C1NC(=O)C(c2ccccc2Cl)=C1Nc1cccc(O)c1 | -1.02 | 0.69 | -0.36 | 0.98 | 0.1 | 3.36 | 1.21 | 3.78 | 3.39 | 1.96 | 5.16 | 1.26 | 2.01 | 3.03 | 3.05 | 1.73 | -0.89 | 4.66 | 2.35 | 2.76
